{"source": "the supplement of paper PMC11624193", "about": "“Coupling cellular drug-target engagement to downstream pharmacology with CeTEAM” (Nature Communications, 2024)", "note": "Counter-ions that a name gives are not always drawn.", "data": [{"target": "PARP1 L713F-nLuc biosensor (HCT116) (UniProt P09874)", "sequence (P09874 whole entry L713F, looked up)": "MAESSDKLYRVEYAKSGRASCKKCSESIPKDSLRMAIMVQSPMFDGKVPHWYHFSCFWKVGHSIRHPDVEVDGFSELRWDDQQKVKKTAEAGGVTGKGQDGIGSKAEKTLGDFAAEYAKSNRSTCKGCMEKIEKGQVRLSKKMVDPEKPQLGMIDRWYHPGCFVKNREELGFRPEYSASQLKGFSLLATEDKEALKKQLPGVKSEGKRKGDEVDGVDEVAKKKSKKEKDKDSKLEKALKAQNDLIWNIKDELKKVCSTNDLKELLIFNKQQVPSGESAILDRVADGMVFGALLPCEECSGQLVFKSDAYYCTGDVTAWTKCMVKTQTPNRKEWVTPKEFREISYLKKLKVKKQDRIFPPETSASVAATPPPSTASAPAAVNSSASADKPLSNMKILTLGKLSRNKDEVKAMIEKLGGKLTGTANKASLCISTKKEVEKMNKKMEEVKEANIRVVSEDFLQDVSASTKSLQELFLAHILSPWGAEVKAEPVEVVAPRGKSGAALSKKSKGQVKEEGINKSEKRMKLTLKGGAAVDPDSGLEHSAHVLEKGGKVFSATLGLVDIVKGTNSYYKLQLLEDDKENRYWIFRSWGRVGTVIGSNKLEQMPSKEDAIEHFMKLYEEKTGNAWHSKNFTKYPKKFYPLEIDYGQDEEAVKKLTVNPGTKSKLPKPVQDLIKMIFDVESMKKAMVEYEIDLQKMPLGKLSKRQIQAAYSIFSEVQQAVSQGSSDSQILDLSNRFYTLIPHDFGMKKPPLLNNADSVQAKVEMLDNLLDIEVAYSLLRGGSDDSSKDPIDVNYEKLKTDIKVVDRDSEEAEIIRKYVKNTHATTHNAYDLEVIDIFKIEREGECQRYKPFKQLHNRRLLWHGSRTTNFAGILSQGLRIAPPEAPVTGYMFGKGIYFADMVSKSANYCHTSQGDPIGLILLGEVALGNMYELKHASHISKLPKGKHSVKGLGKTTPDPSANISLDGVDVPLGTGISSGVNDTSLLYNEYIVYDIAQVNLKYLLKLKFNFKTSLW", "assay": "PARP1 L713F-nLuc/akaLuc ratio relative to DMSO control (biosensor stabilization) (fold change); higher = more PARP1 biosensor stabilization (target engagement / stabilizer), active = hit call of the paper", "details": "stock concentration (mM; final µM = stock mM x 1): 2; 24 h;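 active = log2 fold change beyond 2 SD from the library mean after excluding viability outliers; inactive = within 2 SD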", "values": [{"smiles": "CCC(C)n1ncn(-c2ccc(N3CCN(c4ccc(OCC5COC(Cn6cncn6)(c6ccc(Cl)cc6Cl)O5)cc4)CC3)cc2)c1=O", "note": "(stereo not drawn) [Itraconazole]", "PARP1 L713F-nLuc/akaLuc ratio": "0.872 (inactive)"}, {"smiles": "C=CC(=O)Nc1cc2c(Nc3ccc(F)c(Cl)c3)ncnc2cc1OCCCN1CCOCC1", "note": "[Canertinib (CI-1033)]", "PARP1 L713F-nLuc/akaLuc ratio": "1.01 (inactive)"}, {"smiles": "CCc1cc(O)c(F)cc1-c1ccc2c(-c3nc4c([nH]3)CN(C3CCN(C)CC3)CC4)n[nH]c2c1", "note": "[JAK-IN-5 (hydrochloride)]", "PARP1 L713F-nLuc/akaLuc ratio": "0.581 (inactive)"}, {"smiles": "Cc1nn(C)c(COc2ccc(N3CCN(S(=O)(=O)N(C)C)CC3)cc2)c1-c1cccc2c(CCCOc3cccc4ccccc34)c(C(=O)O)n(CCN3CCOCC3)c12", "PARP1 L713F-nLuc/akaLuc ratio": "1.04 (inactive)"}]}, {"target": "PARP1 L713F-nLuc biosensor (HCT116) (UniProt P09874)", "assay": "PARP1 L713F-nLuc/akaLuc ratio relative to DMSO control (biosensor stabilization) (fold change); higher = more PARP1 biosensor stabilization (target engagement / stabilizer), active = hit call of the paper", "details": "stock concentration (mM; final µM = stock mM x 1): 10; 24 h", "values": [{"smiles": "Cc1cc(Nc2cc(N3CCN(C)CC3)nc(Nc3ccc([N+](=O)[O-])cc3)n2)n[nH]1", "PARP1 L713F-nLuc/akaLuc ratio": "1.52 (inactive)"}, {"smiles": "O=C(O)C1=CC(=C(c2ccc(O)c(C(=O)O)c2)c2ccc(O)c(C(=O)O)c2)C=CC1=O", "note": "[Aurintricarboxylic acid]", "PARP1 L713F-nLuc/akaLuc ratio": "0.68 (inactive)"}, {"smiles": "N#Cc1cc(F)cc(Oc2ccc(S(=O)(=O)C(F)F)c3c2CC(F)(F)C3O)c1", "note": "(racemic)", "PARP1 L713F-nLuc/akaLuc ratio": "0.759 (inactive)"}, {"smiles": "C[C@H](Nc1cc(-c2cnn(C)c2)cc(Nc2cnccn2)n1)c1ccc(F)cc1", "note": "[Ilginatinib hydrochloride]", "PARP1 L713F-nLuc/akaLuc ratio": "0.281 (active)"}, {"smiles": "O=C1c2ccccc2C(=O)c2c(NCCc3ccc(O)cc3)ccc(NCCc3ccc(O)cc3)c21", "PARP1 L713F-nLuc/akaLuc ratio": "0.91 (inactive)"}, {"smiles": "C[C@@H](COCCC(=O)N1CCN(c2ncc(C(F)(F)F)cn2)CC1)Nc1cn[nH]c(=O)c1C(F)(F)F", "PARP1 L713F-nLuc/akaLuc ratio": "2.09 (inactive)"}, {"smiles": "CC(C)(O)c1ccc(-c2nc3c(F)cc(F)cc3c(=O)[nH]2)cc1", "note": "[Tankyrase-IN-2]", "PARP1 L713F-nLuc/akaLuc ratio": "2.95 (active)"}, {"smiles": "Nc1nc(OCc2ccc(CNC(=O)C(F)(F)F)cc2)c2[nH]cnc2n1", "note": "[PIN1 inhibitor API-1]", "PARP1 L713F-nLuc/akaLuc ratio": "1.38 (inactive)"}, {"smiles": "CC(C)c1c(C(=O)Nc2ccccc2)c(-c2ccccc2)c(-c2ccc(F)cc2)n1CC[C@@H](O)C[C@@H](O)CC(=O)O", "note": "[Atorvastatin Calcium]", "PARP1 L713F-nLuc/akaLuc ratio": "0.363 (inactive)"}, {"smiles": "N#Cc1ccc2[nH]c(O)c(-c3ccc(CN4CCOCC4)cn3)c2c1", "PARP1 L713F-nLuc/akaLuc ratio": "0.881 (inactive)"}, {"smiles": "CS(=O)(=O)c1ccc(Oc2cc(F)cc(C#N)c2)c2c1[C@H](O)C(F)(F)C2", "PARP1 L713F-nLuc/akaLuc ratio": "1.42 (inactive)"}, {"smiles": "COc1ccc2c(c1)c(C(=O)Nc1cc(C(=O)OC(C)(C)C)ccc1F)cn2C(C)=O", "PARP1 L713F-nLuc/akaLuc ratio": "0.714 (inactive)"}, {"smiles": "O=C(Nc1ccc(O)c(C(=O)O)c1)c1cccc(NC(=O)c2ccco2)c1", "PARP1 L713F-nLuc/akaLuc ratio": "1.19 (inactive)"}, {"smiles": "COc1nc(N)nc2c1ncn2[C@@H]1O[C@H](CO)[C@@H](O)[C@@H]1O", "note": "[Nelarabine]", "PARP1 L713F-nLuc/akaLuc ratio": "1.15 (inactive)"}, {"smiles": "Nc1nc(Cl)nc2c1ncn2[C@@H]1O[C@H](CO)[C@@H](O)[C@@H]1F", "note": "[Clofarabine]", "PARP1 L713F-nLuc/akaLuc ratio": "0.577 (inactive)"}, {"smiles": "CN(C)CCOc1ccc(/C(=C(/CCCl)c2ccccc2)c2ccccc2)cc1", "note": "[Toremifene Citrate]", "PARP1 L713F-nLuc/akaLuc ratio": "0.791 (inactive)"}, {"smiles": "O=C(CNC(=O)[C@H](COP(=O)(O)O)NC(=O)CCc1c[nH]c2ccccc12)NCCCCc1ccccc1", "PARP1 L713F-nLuc/akaLuc ratio": "1.08 (inactive)"}, {"smiles": "CC(=O)N(O)CCCCCNC(=O)CCC(=O)N(O)CCCCCNC(=O)CCC(=O)N(O)CCCCCN", "note": "[Deferoxamine mesylate]", "PARP1 L713F-nLuc/akaLuc ratio": "0.984 (inactive)"}, {"smiles": "Cc1cc(CN)cc(C)c1-c1ncn(C)c1-c1ccnc2cc(F)ccc12", "note": "[BI-9321 (trihydrochloride)]", "PARP1 L713F-nLuc/akaLuc ratio": "0.66 (inactive)"}, {"smiles": "Cc1cn(-c2cc(NC(=O)c3ccc(C)c(Nc4nccc(-c5cccnc5)n4)c3)cc(C(F)(F)F)c2)cn1", "note": "[Nilotinib (AMN-107)]", "PARP1 L713F-nLuc/akaLuc ratio": "0.959 (inactive)"}, {"smiles": "CO[C@H]1C(=O)[C@]2(C)[C@@H](OC)C[C@H]3OC[C@@]3(OC(C)=O)[C@H]2[C@H](OC(=O)c2ccccc2)[C@]2(O)C[C@H](OC(=O)[C@H](O)[C@@H](NC(=O)OC(C)(C)C)c3ccccc3)C(C)=C1C2(C)C", "note": "[Cabazitaxel]", "PARP1 L713F-nLuc/akaLuc ratio": "1.2 (inactive)"}, {"smiles": "CC(C)N(CCCNC(=O)Nc1ccc(C(C)(C)C)cc1)C[C@H]1O[C@@H](n2ccc3c(N)ncnc32)[C@H](O)[C@@H]1O", "PARP1 L713F-nLuc/akaLuc ratio": "2.19 (inactive)"}, {"smiles": "NC(=O)c1ccc(I)c([N+](=O)[O-])c1", "note": "[Iniparib]", "PARP1 L713F-nLuc/akaLuc ratio": "1.12 (inactive)"}, {"smiles": "O=[N+]([O-])c1cc(Nc2ccc3nonc3c2[N+](=O)[O-])ccc1Cl", "PARP1 L713F-nLuc/akaLuc ratio": "1.28 (inactive)"}]}]}
